According to PubChem BioAssay (NCI):
About 83,000 compounds went through this panel and 20% of them were active in at least one assay; those are over-represented in the sample as a whole.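 Testing used 96-well plates and a 48-hour single-concentration exposure. Example: -40 means 40% of the starting cells died.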 Activity calls are given as the source filed them. How the source made its calls: active means growth percent below 10; inactive means the rest.

How the values were obtained:
Assay in all cases: NCI-60 one-dose screen, 48 h (100 = growth as untreated, 0 = no growth, -100 = all killed)
Conditions in all cases: 10 µM unless noted
SR leukemia = system: SR leukemia
RPMI-8226 leukemia = system: RPMI-8226 leukemia
OVCAR-8 ovarian = system: OVCAR-8 ovarian
OVCAR-5 ovarian = system: OVCAR-5 ovarian
OVCAR-4 ovarian = system: OVCAR-4 ovarian
SK-OV-3 ovarian = system: SK-OV-3 ovarian
IGROV1 ovarian = system: IGROV1 ovarian
OVCAR-3 ovarian = system: OVCAR-3 ovarian
NCI/ADR-RES ovarian = system: NCI/ADR-RES ovarian
T-47D breast = system: T-47D breast
BT-549 breast = system: BT-549 breast
SW-620 colon = system: SW-620 colon
MCF7 breast = system: MCF7 breast
HCT-116 colon = system: HCT-116 colon
HCC-2998 colon = system: HCC-2998 colon
KM12 colon = system: KM12 colon
HS 578T breast = system: HS 578T breast
MDA-MB-435 melanoma = system: MDA-MB-435 melanoma

Measured: growth

CC(=O)Nc1nc(N)nc(NC(C)=O)c1N=O
inactive: SR leukemia 100% | RPMI-8226 leukemia 118% | OVCAR-8 ovarian 109% | OVCAR-5 ovarian 108% | OVCAR-4 ovarian 127% | SK-OV-3 ovarian 103% | IGROV1 ovarian 131% | OVCAR-3 ovarian 99.7% | NCI/ADR-RES ovarian 97.2% | T-47D breast 110% | BT-549 breast 104% | SW-620 colon 101% | MCF7 breast 108% | HCT-116 colon 98.6% | HCC-2998 colon 84% | KM12 colon 111%

COc1ccc(S(=O)(=O)NCCCNc2nccc(-c3c(-c4cccc([N+](=O)[O-])c4)nc4sccn34)n2)cc1
active: T-47D breast 3.31%
inactive: SR leukemia 53.5% | RPMI-8226 leukemia 11.5% | OVCAR-8 ovarian 29.8% | OVCAR-5 ovarian 98.7% | OVCAR-4 ovarian 29.2% | SK-OV-3 ovarian 89.6% | IGROV1 ovarian 40.1% | HS 578T breast 65.9% | NCI/ADR-RES ovarian 22.9% | BT-549 breast 36.5% | MDA-MB-435 melanoma 42.1% | SW-620 colon 91.4% | MCF7 breast 34.5% | HCT-116 colon 48.7% | HCC-2998 colon 82.1% | KM12 colon 28.9%

N#C/C(=C1C=C/C(=N/O)C(Cl)=C/1)c1ccc(Cl)cc1
active: HCT-116 colon 1.93% | KM12 colon -46.4%
inactive: SR leukemia 78.5% | RPMI-8226 leukemia 20.7% | OVCAR-8 ovarian 66.3% | OVCAR-5 ovarian 129% | OVCAR-4 ovarian 88.9% | SK-OV-3 ovarian 121% | IGROV1 ovarian 45.4% | OVCAR-3 ovarian 31.7% | HS 578T breast 87.7% | NCI/ADR-RES ovarian 63.1% | BT-549 breast 87.2% | MDA-MB-435 melanoma 29.5% | SW-620 colon 59.2% | HCC-2998 colon 101%

COc1ccc(C2=CC(c3cc(OC)c(OC)c(OC)c3)NC(=O)N2)cc1OC (configuration not stated)
active: SR leukemia 9.57% | RPMI-8226 leukemia 4.8% | IGROV1 ovarian -17.7% | OVCAR-3 ovarian -24% | HS 578T breast 7.62% | BT-549 breast 8.72% | KM12 colon -26.8%
inactive: OVCAR-8 ovarian 18.8% | OVCAR-5 ovarian 34.6% | OVCAR-4 ovarian 18.8% | SK-OV-3 ovarian 23.3% | NCI/ADR-RES ovarian 13.7% | SW-620 colon 17.3% | HCT-116 colon 13.4% | HCC-2998 colon 18.7%

O=[N+]([O-])c1cnc(Sc2ccncn2)s1
active: SR leukemia -69.7% | RPMI-8226 leukemia -64.1% | IGROV1 ovarian -80.7% | OVCAR-3 ovarian -95.5% | T-47D breast -13.9% | SW-620 colon -80.9% | HCT-116 colon -48.5% | HCC-2998 colon 6.85%
inactive: OVCAR-8 ovarian 73.3% | OVCAR-5 ovarian 94.1% | OVCAR-4 ovarian 53.9% | SK-OV-3 ovarian 114% | NCI/ADR-RES ovarian 67% | BT-549 breast 103% | MDA-MB-435 melanoma 27.2% | KM12 colon 75.9%

CC(C)CC1NC(C)(C)CO1 (configuration not stated)
inactive: SR leukemia 124% | RPMI-8226 leukemia 103% | OVCAR-8 ovarian 105% | OVCAR-5 ovarian 114% | OVCAR-4 ovarian 111% | SK-OV-3 ovarian 110% | IGROV1 ovarian 112% | OVCAR-3 ovarian 106% | HS 578T breast 142% | NCI/ADR-RES ovarian 104% | BT-549 breast 116% | MDA-MB-435 melanoma 113% | SW-620 colon 106% | MCF7 breast 104% | HCT-116 colon 114% | HCC-2998 colon 102% | KM12 colon 110%

CCCCCCCCCCCCCCCCCCNC(=O)[C@H]1CSC(c2ccc(OC)cc2O)N1 (some centres not stated)
active: SR leukemia 9.44%
inactive: RPMI-8226 leukemia 73.4% | OVCAR-8 ovarian 12% | OVCAR-5 ovarian 56% | OVCAR-4 ovarian 84.6% | SK-OV-3 ovarian 96.4% | IGROV1 ovarian 60.1% | OVCAR-3 ovarian 80.3% | NCI/ADR-RES ovarian 70.8% | T-47D breast 60% | BT-549 breast 27.4% | MDA-MB-435 melanoma 25.4% | SW-620 colon 67.3% | MCF7 breast 23.7% | HCT-116 colon 39.3% | HCC-2998 colon 76.7% | KM12 colon 27%

CC(C)(C)n1cc(-c2ccnc(NCCCNS(=O)(=O)c3cccc(F)c3)c2)c(-c2cccc(O)c2)n1
inactive: SR leukemia 16.4% | RPMI-8226 leukemia 17.5% | OVCAR-8 ovarian 57.5% | OVCAR-5 ovarian 68.2% | OVCAR-4 ovarian 57.8% | SK-OV-3 ovarian 89.2% | IGROV1 ovarian 58.8% | HS 578T breast 58.2% | NCI/ADR-RES ovarian 62% | T-47D breast 35.7% | BT-549 breast 67.4% | MDA-MB-435 melanoma 61.2% | SW-620 colon 24.5% | MCF7 breast 21.6% | HCT-116 colon 47.1% | HCC-2998 colon 15.7% | KM12 colon 26.5%

S=C1CC(=S)NC(=S)N1
inactive: SR leukemia 109% | RPMI-8226 leukemia 122% | OVCAR-8 ovarian 104% | OVCAR-5 ovarian 110% | OVCAR-4 ovarian 99% | SK-OV-3 ovarian 111% | IGROV1 ovarian 96.7% | OVCAR-3 ovarian 116% | NCI/ADR-RES ovarian 105% | BT-549 breast 110% | MDA-MB-435 melanoma 112% | SW-620 colon 98.2% | MCF7 breast 94.1% | HCT-116 colon 105% | HCC-2998 colon 104% | KM12 colon 98.9%
